Screening results (PubChem)
PolyA inh = polyadenylation inhibitors in yeast reporter cells, primary screen, luminescence, S. cerevisiae; AID 1875, 2009; S. cerevisiae SKY197-pL101 polyadenylation reporter, beta-gal luminescence; efflux-impaired pdr1/pdr3 knockout yeast; score 100 = 6 SD above DMSO; activity score, % at 12 µM; hit rate 0.02% among 300,000;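 active = lowest replicate activity score at least 50, where 100 means six control SD above control mean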;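 note: yeast exposed to compound for 9 h at 30 °C; higher score means more reporter readthrough which indicates perturbed polyadenylation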
CaV13 ICDI inh = Disruptors of the CACNA1D IQ motif to Ca2+-dependent inactivation inhibitor domain association, primary screening, Förster resonance energy transfer in intact living …; AID 743397; HEK cells, CFP/YFP FRET ICDI-IQ, plate reader, 10 min; percent FRET-ratio fall versus neutral wells; hit rate 0.098% among 340,000; inhibition, % at 12.3 µM;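 active = mean replicate inhibition of at least 30% and at least 1% of replicates passing that level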;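 note: 0% = median of the neutral control wells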
PfM18AAP inh = PfM18AAP inhibitors, malaria aminopeptidase, primary screen, biochemical, QFRET, recombinant enzyme | M18 aspartyl aminopeptidase (Plasmodium falciparum 3D7) | H-Glu-NHMec fluorogenic cleavage | inhibition, % at 7.35 µM | hit rate 1.2% among 290,000 | AID 1822, 2009;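 active = inhibition above the campaign mean inhibition over all tested compounds plus 3 SD, cut at about 28% in these data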;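 note: 0% = plate median of test compound wells and 100% = 2 mM ZnCl2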
ALR H2O2 inh = inhibitors of human ALR sulfhydryl oxidase, primary screen, biochemical, H2O2 detection, HRP-luminol luminescence, single point; AID 485317, 2010; hit rate 3.8% among 290,000; FAD-linked sulfhydryl oxidase ALR (Homo sapiens), P55789; inhibition, % (no concentration beside the values); purified ALR, DTT oxidation;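 active = mean replicate inhibition above about 79%, with every replicate also reaching it, limit read from the data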
Target sequence (P55789 whole entry, looked up): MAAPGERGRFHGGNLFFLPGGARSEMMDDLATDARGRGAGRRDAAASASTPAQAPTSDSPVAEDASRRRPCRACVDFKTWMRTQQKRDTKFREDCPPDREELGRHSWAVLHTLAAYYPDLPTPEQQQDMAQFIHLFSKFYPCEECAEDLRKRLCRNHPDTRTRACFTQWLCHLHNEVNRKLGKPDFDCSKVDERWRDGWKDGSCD
IDE cell activ = human IDE activators in live cells, primary screen, fluorescence polarization, HEK cells, FAbeta-B substrate; Insulin-degrading enzyme (Homo sapiens), P14735; FAbeta-B cleavage; 0% vehicle, 100% cell-free pure enzyme wells; activation, % at 5.96 µM; hit rate 0.073% among 340,000; AID 493087, 2011;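 active = activation above the mean of all tested compounds plus 3 SD, set per screening campaign, cut at about 17% in these data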
IDE inh = human IDE inhibitors in live cells, primary screen, fluorescence polarization, HEK cells, FAbetaB substrate | inhibition, % at 5.59 µM | AID 434962, 2010 | hit rate 0.41% among 320,000 | FAbetaB cleavage | Insulin-degrading enzyme (Homo sapiens), P14735;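 active = percent inhibition above the average of all tested compounds plus 3 SD, set per screening campaign, cut at about 16% in these data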;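 note: IDE supplied by intact live HEK cells; FP after avidin binding of uncleaved biotin substrate so inhibition keeps polarization high; 0% = DMSO wells and 100% = 60 µM reference IDE inhibitor Ii1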
* hit, by the source's call; x = no result shown. Rows were chosen to be rich in hits. Some 4.1% of all compounds tested hit in one or more screens of this group.

SMILES	PolyA inh	CaV13 ICDI inh	PfM18AAP inh	ALR H2O2 inh	IDE cell activ	IDE inh
Cc1cccc(Nc2nc(N)nc(CN3CCN(c4ccccc4)CC3)n2)c1	-14.4	-6.1	2.0	79.7*	0.3	3.8
CN(C)C=Nc1nonc1-c1ccccc1	1.4	5.3	3.4	7.6	2.7	3.3
O=C(Cc1c[nH]c2ccccc12)NCc1ccc2c(c1)OCO2	13.0	x	8.0	-0.8	6.8	1.9
CC(=O)c1ccc(OCC(=O)OCC(=O)NCc2ccco2)cc1	x	-2.3	x	2.7	2.4	-2.9
COc1ccc(N2CCN(CCNC(=O)CCS(=O)(=O)c3cccc4nsnc34)CC2)cc1	-11.4	x	-2.9	94.2*	x	-0.4
COC(=O)c1[nH]c(=O)c2ccccc2c1OCc1ccccc1	2.2	-5.3	-1.4	x	-3.2	3.4
O=C1c2cccc3c(O)ccc(c23)C(=O)N1Cc1ccccc1	11.0	x	12.4	-6.3	58.6*	-16.0
C=CCNC(=O)CSc1nc2sc3c(c2c(=O)n1CCCOC)CCC3	22.1	-4.7	8.0	80.8*	-0.2	-0.7
COc1cccc(N2CCN(C(=O)C3CCCN(c4ncnc5c4nc4n5CCCCC4)C3)CC2)c1 (stereo not drawn)	-10.3	-2.5	-0.1	7.6	-1.8	-0.8
Cc1cccc(Nc2c3c(nc4ccccc24)CCC3)c1	2.1	-4.4	-0.5	63.3	x	-4.3
O=C(CCc1c[nH]c2ccccc12)NCCc1ccc(O)cc1	-6.4	-15.6	-7.9	85.4*	5.0	7.0
COc1ccc([N+](=O)[O-])cc1Nc1c2ccccc2nc2ccccc12	-20.7	-2.4	-9.6	66.2	-2.3	-1.6
CC(=O)Nc1ccc(S(=O)(=O)Nc2nc3ccccc3nc2Nc2ccc(C(=O)O)c(O)c2)cc1	x	-6.5	x	98.2*	5.1	1.2
O=c1cc(-c2ccccc2Cl)oc2cccc(O)c12	-13.8	-9.2	-0.3	2.4	-5.2	-1.8
Cc1ccc2nc(-c3ccncc3)c(Nc3ccccc3)n2c1	2.6	-4.6	-0.4	2.7	0.3	1.6
COc1cc(C(C)=O)ccc1OCC(O)CNCC(O)c1ccccc1 (stereo not drawn)	5.2	-2.7	-8.8	x	-2.4	3.8
Cc1nc2cc3nc(C)sc3cc2s1	-13.3	x	29.4*	-24.3	-0.3	4.3
C#CCOCCOCCOCCNc1nc(N2CCN(C(=O)[C@H]([C@@H](C)CC)n3cc([C@@H](N)Cc4ccc(O)cc4)nn3)CC2)nc(N2CCN(C(=O)[C@H](CCCCN)n3cc([C@@H](N)CO)nn3)CC2)n1	-6.2	x	11.8	x	x	1.0
Cc1c(C#N)c(NC(=O)CCl)n(Cc2ccccc2)c1C	0.8	-4.0	11.0	96.1*	-0.3	1.8
CCOc1ccc(-c2csc(NC(=O)CSC3=NC(=O)CN3C(C)=O)n2)c2ccccc12	26.6	-4.7	-5.8	98.6*	4.4	6.5
Clc1ccc(-c2nc3cnccn3c2NC2CCCC2)cc1	2.6	x	12.7	98.7*	3.4	4.6
COc1cccc(-n2nnnc2SCC(=O)Nc2cccc(NC(C)=O)c2)c1	-24.0	-5.2	0.8	0.0	1.7	-0.8
Cc1ccc2nsnc2c1S(=O)(=O)N1CCOCC1	-9.3	x	0.5	98.5*	-5.3	-1.0
Cc1nc(SCC(=O)Nc2ccc(CN3CCCC3)cc2)c2c(C)c(C)sc2n1	x	-2.3	x	98.8*	-8.3	-0.6
COC(=O)c1[nH]c(=O)c2ccccc2c1O	-0.8	x	6.6	98.1*	0.6	2.1
SMILES	PolyA inh	CaV13 ICDI inh	PfM18AAP inh	ALR H2O2 inh	IDE cell activ	IDE inh
CC1=C(C)CC2(SC1)C(=O)N(c1ccccc1)N=C2N (stereo not drawn)	-10.8	-6.5	13.5	93.9*	-3.0	1.7
COc1ccc(NCC(O)COc2ccc(C(C)(C)C)cc2)cc1 (stereo not drawn)	-3.9	-2.6	5.5	19.7	21.6*	-1.5
CCOc1ccc2nc(NC(=O)CSC3=NCCS3)sc2c1	-7.4	-4.8	1.2	98.9*	-0.9	4.2
CC1CN(c2ccc(NC(=O)c3ccco3)cc2C(=O)O)CC(C)O1 (stereo not drawn)	16.0	1.3	4.7	-1.1	7.5	-1.2
COc1ccc(CC(=O)NCc2nnc(SCC(=O)Nc3ccc(OC)cc3)n2C)cc1	12.1	-18.7	-0.3	-0.5	-3.8	3.0
CN1C=CC=C/C1=C(\C#N)c1nc2ccccc2[nH]1	-15.1	-7.6	-2.4	98.6*	-3.6	-1.4
O=C1c2cccc(NCCCNCCO)c2C(=O)c2cccc(NCCCNCCO)c21	x	-5.2	x	x	2.7	x
Fc1ccc(-c2nc3ccc(Br)cn3c2Cc2cccc(Cl)c2)cc1	x	-6.3	x	x	x	x
CCN1C(=O)/C(=C/N(C)C)c2ccccc21	0.8	-3.4	1.2	99.2*	5.6	2.7
O=C1[C@H]2[C@H](C=CC[C@H]2C(=O)N2CCOCC2)CCN1Cc1ccccc1	-8.0	-12.1	x	-14.2	3.2	-0.9
COc1ccc(N2CCN(CCNC(=O)CCNS(=O)(=O)c3cccs3)CC2)cc1	-8.2	-4.9	1.9	93.0*	5.0	-3.7
O=C(CN1c2cccc3cccc(c23)S1(=O)=O)NCCc1ccc(F)cc1	x	-2.4	x	-10.4	4.5	-0.1
CC(C)c1ccc(NC2CCCN(C(=O)c3ccnc(Cl)c3)C2)cc1 (stereo not drawn)	0.9	-3.0	-1.4	54.2	5.0	4.5
O=C(COc1ccccc1)NCCSCc1ccco1	2.6	1.1	-0.9	81.9*	3.8	14.4
CCOc1ccccc1NC(C)C(=O)NC(=O)NC1CCCCC1 (stereo not drawn)	x	-2.5	x	87.8*	0.9	-0.7
CC(=O)Nc1c(O)nc(SCC(=O)Nc2nnc(CC(C)C)s2)[nH]c1=O	x	-4.6	-3.8	85.4*	7.2	-1.2
CC(=N\Nc1ccccc1)/C(=N/O)C(=O)Nc1ccccc1	5.5	x	0.1	97.4*	1.0	0.6
Cc1ccn2c(NC3CCCC3)c(-c3ccccn3)nc2c1	-5.2	-1.5	-5.1	97.8*	6.3	1.4
